# From PubChem BioAssay (Tox21)
# A number with no mark means an inactive call. Where a call stands in place of a potency, no number is given. Active and inactive are the calls of the source. Unless noted, the call rests on the fitted dose curve; in most records, active means well fitted curve in the direction sought with a large enough effect in the repeat runs; inconclusive means weak or mixed curves; inactive means no such curve, though single readings can be large; an effect the other way counts as inactive or inconclusive.
# Key:
# [1] = qHTS assay to identify small molecule antagonists of the glucocorticoid receptor (GR) signaling pathway - cell viability counter screen (AID 720693); further: nearly all actives have a fitted effect of over 55% in size
# [2] = qHTS assay for identifying genotoxic compounds that show differential cytotoxicity against isogenic chicken DT40 cell lines with known DNA damage response pathways - wild type cell line (AID 743012); further: nearly all actives have a fitted effect of over 60% in size
# Outline: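 CellTiter-Glo luminescence readout of viability in wild type DT40 cells after 40 h compound exposure at 37 C/5% CO2; 300 cells/well; reagent incubated 30 min at room temperature before reading.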
# [3] = qHTS assay for identifying genotoxic compounds that show differential cytotoxicity against isogenic chicken DT40 cell lines with known DNA damage response pathways - Rev3 mutant cell line (AID 743014); further: nearly all actives have a fitted effect of over 55% in size
# [4] = qHTS assay for identifying genotoxic compounds that show differential cytotoxicity against isogenic chicken DT40 cell lines with known DNA damage response pathways - Rad54/Ku70 mutant cell line (AID 743015); further: nearly all actives have a fitted effect of over 60% in size
# [5] = qHTS assay to identify small molecule antagonists of the androgen receptor (AR) signaling pathway - cell viability counter screen (AID 743033; further: nearly all actives have a fitted effect of over 45% in size)
# [6] = qHTS assay to identify small molecule antagonists of the androgen receptor (AR) signaling pathway using the MDA cell line - cell viability counter screen (AID 743041; further: nearly all actives have a fitted effect of over 45% in size)
# Outline: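 Viability read by CellTiter-Fluor fluorescence in the same wells as the antagonist screen, added after 15.5 h of a 16 h, 37C exposure. Human breast carcinoma MDA-kb2 AR-luc cells, compounds co-dosed with agonist R1881.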
# [7] = qHTS assay to identify small molecule antagonists of the thyroid receptor (TR) signaling pathway - cell viability counter screen (AID 743064); further: nearly all actives have a fitted effect of over 50% in size
# Outline: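 Fluorescence from CellTiter-Fluor, added after 23.5 h exposure at 37 °C, reported viability of GH3.TRE-Luc cells co-treated with compound and 1 nM T3. Measured in the same wells as the luciferase TR readout.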
# [8] = qHTS assay to identify small molecule antagonists of the thyroid receptor (TR) signaling pathway (AID 743065); further: series mostly up to about 70 µM; nearly all actives have a fitted effect of over 55% in size
# Outline: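 Antagonism measured as loss of luciferase signal in GH3 cells stably carrying a TRE-luciferase reporter, co-treated with compound and T3 (1 nM final) for 23.5 h at 37 C. Viability was read in the same well by CellTiter-Fluor.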
# [9] = system: thyroid hormone receptor (rat, GH3 cells); experiment: qHTS assay to identify small molecule agonists of the thyroid receptor (TR) signaling pathway (AID 743066; calls by dose curve)
# [10] = qHTS assay to identify small molecule antagonists of the estrogen receptor alpha (ER-alpha) signaling pathway - cell viability counter screen (AID 743074; calls by dose curve;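 further: HEK293 cells carrying ER-alpha-UAS-bla reporter stimulated with 17beta-estradiol; nearly all actives have a fitted effect of over 45% in size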)
# [11] = qHTS assay to identify small molecule antagonists of the estrogen receptor alpha (ER-alpha) signaling pathway using the BG1 cell line - cell viability counter screen (AID 743081);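 further: compound given together with 17beta-estradiol as the ER stimulus; series mostly up to about 70 µM; nearly all actives have a fitted effect of over 45% in size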
# Aromatase (Homo sapiens) = Aromatase (Homo sapiens) (UniProt P11511); experiment: qHTS assay to identify aromatase inhibitors (AID 743083); further: series mostly up to about 70 µM; nearly all actives have a fitted effect of over 55% in size
# Aromatase (Homo sapiens), sequence (P11511 whole entry, looked up): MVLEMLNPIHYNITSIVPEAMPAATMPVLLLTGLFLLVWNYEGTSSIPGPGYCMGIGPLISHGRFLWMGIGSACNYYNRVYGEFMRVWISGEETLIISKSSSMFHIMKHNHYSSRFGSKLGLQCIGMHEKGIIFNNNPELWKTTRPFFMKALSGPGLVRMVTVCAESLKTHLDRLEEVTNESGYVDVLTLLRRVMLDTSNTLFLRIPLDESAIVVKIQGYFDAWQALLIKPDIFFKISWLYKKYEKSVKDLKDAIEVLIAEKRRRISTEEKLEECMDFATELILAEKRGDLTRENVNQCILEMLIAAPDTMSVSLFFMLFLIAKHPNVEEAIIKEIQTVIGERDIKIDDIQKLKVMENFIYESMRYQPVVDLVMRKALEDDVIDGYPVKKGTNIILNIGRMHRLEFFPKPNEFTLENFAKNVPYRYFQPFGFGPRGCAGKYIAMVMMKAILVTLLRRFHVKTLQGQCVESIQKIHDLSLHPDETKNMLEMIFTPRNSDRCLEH
# [12] = qHTS assay to identify aromatase inhibitors - cell viability counter screen (AID 743084)
# [13] = qHTS assay to identify small molecule antagonists of the estrogen receptor alpha (ER-alpha) signaling pathway using the BG1 cell line (AID 743080; calls by dose curve;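 further: BG1 cells stimulated with 17beta-estradiol alongside compound; series mostly up to about 70 µM; nearly all actives have a fitted effect of over 25% in size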)
# Outline: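 BG1Luc4E2, endogenous ER-alpha, 4xERE-luc; 5 d charcoal-stripped FBS, phenol red free; 24 h plating; cpd + 17beta-estradiol 21.5 h, 37 C/5% CO2; CellTiter-Fluor viability 30 min, then ONE-Glo luciferase 30 min RT.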
# [14] = biological target: Estrogen receptor (Homo sapiens) (UniProt P03372); experiment: qHTS assay to identify small molecule antagonists of the estrogen receptor alpha (ER-alpha) signaling pathway (AID 743069; active means well fitted curve in the direction sought with a large enough effect in the signal ratio in the repeat runs, not every such curve was filed as active; inconclusive means weak or mixed curves, or effect the other way; inactive means no such curve, though single readings can be large or run the other way; the % refers to the signal ratio)
# Estrogen receptor (Homo sapiens), sequence (P03372 whole entry, looked up): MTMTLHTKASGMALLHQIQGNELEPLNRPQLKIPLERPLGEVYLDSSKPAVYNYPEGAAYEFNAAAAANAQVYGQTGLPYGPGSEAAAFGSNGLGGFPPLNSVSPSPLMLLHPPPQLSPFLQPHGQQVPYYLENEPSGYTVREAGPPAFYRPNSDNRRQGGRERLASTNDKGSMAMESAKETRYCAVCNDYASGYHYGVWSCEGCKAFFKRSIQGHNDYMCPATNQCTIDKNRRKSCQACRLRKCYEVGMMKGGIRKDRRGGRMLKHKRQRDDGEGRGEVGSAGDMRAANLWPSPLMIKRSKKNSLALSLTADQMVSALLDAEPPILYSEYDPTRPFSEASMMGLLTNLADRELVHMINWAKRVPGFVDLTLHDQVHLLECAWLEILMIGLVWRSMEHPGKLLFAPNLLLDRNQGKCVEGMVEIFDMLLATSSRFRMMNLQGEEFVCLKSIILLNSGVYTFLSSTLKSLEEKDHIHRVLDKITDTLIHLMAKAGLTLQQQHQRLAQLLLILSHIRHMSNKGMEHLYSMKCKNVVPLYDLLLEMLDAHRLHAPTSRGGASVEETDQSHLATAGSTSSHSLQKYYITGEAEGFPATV
# Outline: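 Antagonist mode: compounds in DMSO were co-added with 17beta-estradiol to ER-alpha-bla HEK293 cells (2% charcoal-stripped serum) and left 18 h at 37C. Reporter inhibition was measured as FRET fluorescence after 2 h LiveBLAzer substrate at room temperature.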
# [15] = biological target: Estrogen receptor (Homo sapiens) (UniProt P03372); experiment: qHTS assay to identify small molecule agonists of the estrogen receptor alpha (ER-alpha) signaling pathway (AID 743075; calls by dose curve;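 further: HEK293 GripTite cells with ER-alpha and UAS-driven beta-lactamase reporter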; further: potency means the concentration at half of the fitted maximal effect)
# [16] = biological target: Estrogen receptor (Homo sapiens) (UniProt P03372); experiment: qHTS assay to identify small molecule agonists of the estrogen receptor alpha (ER-alpha) signaling pathway using the BG1 cell line (AID 743079); further: nearly all actives have a fitted effect of over 20% in size; further: potency means the concentration at half of the fitted maximal effect
Structure (SMILES),outcome [1],Potency [2],Potency [3],Potency [4],outcome [5],outcome [6],Potency [7],Potency [8],Potency [9],Potency [10],outcome [11],Potency (Aromatase (Homo sapiens)),outcome [12],Potency [13],outcome [14],Potency [15],Potency [16]
COc1ccc(Cl)cc1C,inactive,inactive,inactive,inactive,inactive,inactive,inactive,inactive,inactive,inactive,inactive,inactive,inactive,–,–,–,–
Cc1ccc2ccccc2n1,inactive,inactive,inactive,inactive,inactive,inactive,–,inactive,inactive,inactive,inactive,inactive,inactive,–,–,–,–
N=C(N)N1CCc2ccccc2C1,inactive,inactive,inactive,inactive,inactive,–,inactive,inactive,inactive,inactive,inactive,inactive,inactive,inactive,–,–,–
CN(C)CCC[C@@]1(c2ccc(F)cc2)OCc2cc(C#N)ccc21,inactive,inactive,inactive,inactive,inactive,inactive,–,inactive,inactive,inactive,inactive,inactive,inactive,inactive,inactive,inactive,inactive
CC1(C)CC(N)CC(C)(C)N1,inactive,inactive,inactive,inactive,inactive,inactive,inactive,inactive,inactive,inactive,inactive,inactive,inactive,–,–,–,–
COC(=O)c1ccccc1Cl,inactive,inactive,inactive,inactive,inactive,inactive,inactive,inactive,inactive,inactive,inactive,inactive,inactive,–,–,–,–
O=C(c1ccccc1)c1cccc(O)c1,inactive,inactive,inactive,inactive,inactive,inactive,inactive,inactive,inactive,inactive,inactive,inactive,inactive,–,–,49.7 µM [inconclusive] (active),15.6 µM (active)
NC[C@H]1O[C@H](O[C@H]2[C@H](O)[C@@H](O[C@H]3O[C@H](CO)[C@@H](O)[C@H](N)[C@H]3O)[C@H](N)C[C@@H]2N)[C@H](N)[C@@H](O)[C@@H]1O,inactive,inactive,inactive,inactive,inactive,–,inactive,inactive,inactive,inactive,inactive,inactive,inactive,–,–,–,–
Cc1cc(C)c(N)c(Cl)c1,inactive,inactive,inactive,inactive,inactive,inactive,inactive,inactive,inactive,inactive,inactive,inactive,inactive,inactive,inactive,inactive,inactive
CN(C)CCc1c[nH]c2ccc(C[C@H]3COC(=O)N3)cc12,inactive,inactive,inactive,inactive,inactive,inactive,–,inactive,inactive,–,inactive,inactive,–,inactive,inactive,inactive,inactive
CC1(C)S[C@@H]2[C@H](NC(=O)Cc3ccccc3)C(=O)N2[C@H]1C(=O)O (tested in a mixture with another compound),inactive,inactive,inactive,inactive,inactive,inactive,–,–,–,inactive,inactive,inactive,inactive,inactive,inactive,inactive,inactive
CCC(C)SSC(C)CC (configuration not stated),inactive,inactive,inactive,inactive,inactive,inactive,inactive,inactive,inactive,inactive,inactive,inactive,inactive,inactive,–,inactive,inactive
CCN1CCN(C(=O)N[C@@H](C(=O)N[C@@H]2C(=O)N3[C@@H]2SC(C)(C)[C@H]3C(=O)O)c2ccccc2)C(=O)C1=O,inactive,inactive,inactive,inactive,inactive,inactive,inactive,inactive,inactive,–,inactive,inactive,inactive,inactive,inactive,inactive,inactive
CCN1CCN(C(=O)N[C@@H](C(=O)N[C@@H]2C(=O)N3C(C(=O)O)=C(CSc4nnnn4C)CS[C@H]23)c2ccc(O)cc2)C(=O)C1=O,inactive,inactive,inactive,inactive,inactive,inactive,inactive,–,–,inactive,inactive,inactive,inactive,inactive,inactive,inactive,inactive
O=C(O)Cc1ccccc1Oc1ccc(Cl)cc1Cl,inactive,inactive,inactive,inactive,inactive,inactive,–,inactive,inactive,inactive,inactive,inactive,inactive,inactive,inactive,inactive,inactive
CC(C)=CCC/C(C)=C\C#N,inactive,inactive,inactive,inactive,inactive,inactive,–,–,–,inactive,inactive,inactive,inactive,inactive,inactive,inactive,inactive
C=CCCCCCCCCCCCCCC,inactive,inactive,inactive,inactive,inactive,–,inactive,inactive,inactive,inactive,inactive,inactive,inactive,inactive,inactive,inactive,inactive
CCCCCCCCOCCC#N,inactive,inactive,inactive,inactive,inactive,inactive,inactive,inactive,inactive,inactive,inactive,–,inactive,–,–,–,–
